Data on 25 compounds can be found in PubChem BioAssay (NCATS).

Where “and” joins values, the source holds several entries; their conditions need not be identical. Equal values may be shown once. Records with an inconclusive call do not appear. Calls of active or inactive are those of the source. Calls follow the shape of the full dose curve.
Potency is read from the fitted curve at half-maximal effect.

The nature of the experiment: Primary qHTS to identify inhibitors of SARS-CoV-2 cell entry (AID 1645846). Also: nearly all actives have a fitted effect of over 45% in size. The settings on record: SARS-CoV-2 pseudovirus cell entry assay, luminescence; activity change, negative = inhibition: at 57.1 µM (top of the series) unless noted; series mostly up to 57.1 µM. In short, it runs like this:
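Data are normalized to wells receiving SARS-CoV-2-S pseudoparticles and those given bald particles. Entry signal was luciferase luminescence in stable hACE2 Expi293F cells, 48 hr post-infection, after 1 hr compound pretreatment.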
Background: qHTS replaces the single test concentration by a dilution series.
As for `CN[C@@H](C)C(=O)N[C@H]1CCCC[C@H]2CC[C@@H](C(=O)N[C@@H](c3ccccc3)c3cn(CCCCc4ccc(CCCCn5cc([C@@H](NC(=O)[C@@H]6CC[C@@H]7CCCC[C@H](NC(=O)[C@H](C)NC)C(=O)N76)c6ccccc6)nn5)cc4)nn3)N2C1=O`, the activity change, negative = inhibition was -12%.

For `COc1cc2c(cc1OC)CC(=O)N(CCCN(C)C[C@H]1Cc3cc(OC)c(OC)cc31)CC2`, the activity change, negative = inhibition was -5.42% and -13.8%.

As for `O=C(O)c1ccc2cc(-c3ccc(O)c(C45CC6CC(CC(C6)C4)C5)c3)ccc2c1`, the Potency was 1.58 µM (active).

Turning to `CC(C)C[C@H](NC(=O)[C@@H](O)[C@H](N)Cc1ccccc1)C(=O)O`, the activity change, negative = inhibition is -29.5%.

In the case of `CC1(C)Cc2c(-c3ccccc3)c(-c3ccc(Cl)cc3)c(CC(=O)O)n2C1`, the activity change, negative = inhibition is -28.3%.

As to `CC(C)(C)NCC(O)c1ccc(O)c(CO)c1` (stereo not given), the Potency entry was “inactive”.

Consider `Cn1cc(-c2[nH]c3cc(NC(=O)[C@H](N)C4CCCCC4)cc4c3c2C=NNC4=O)cn1`, for which the Potency was 8.91 µM (active).

As to `CCCn1c(=O)c2[nH]c(C34CC5CC3C[C@@H](C5)C4)nc2n(CCC)c1=O`, the activity change, negative = inhibition is -12.4%.

On to `O=C(NCCCNc1nc(Nc2cccc(NC(=O)N3CCCC3)c2)ncc1I)c1cccs1`, for which the compound was classed as inactive.

With `O=C(O)CNC(=O)CNC(=O)CNC(=O)CSC(=O)c1ccccc1`, the activity change, negative = inhibition was found to be 1.66%.

Consider `CCCCCCCCCCCCCC(=O)N[C@H](CO)[C@H](O)c1ccc([N+](=O)[O-])cc1`, for which the compound was called inactive.

In the case of `Nc1nc2c(ncn2CCC(CO)CO)c(=O)[nH]1`, the activity change, negative = inhibition is -17.9%.

Regarding `O=C(Nc1ccccc1-c1cn2c(CN3CCNCC3)csc2n1)c1cnc2ccccc2n1`, the Potency was 7.94 µM (active).

As to `Cn1c2cc(S(C)=O)sc2c2cnn(Cc3cccc(N)c3)c(=O)c21` (stereo not given), the activity change, negative = inhibition was -23.3%.

In the case of `Cc1cc(C(=O)NNCc2ccccc2)no1`, the activity change, negative = inhibition is -26.2% [at 114 µM].

With `Cc1cn(-c2cc(NC(=O)c3ccc(C)c(Nc4nccc(-c5cccnc5)n4)c3)cc(C(F)(F)F)c2)cn1`, the activity change, negative = inhibition was -29.3%.

As to `Cn1cc(-c2ccc3nnc(C(F)(F)c4ccc5ncccc5c4)n3n2)cn1`, the compound was called inactive.

Take `Cc1ccc(C(=O)Nc2ccc(CN3CCN(C)CC3)c(C(F)(F)F)c2)cc1C#Cc1cnc2cccnn12`: the Potency was 8.91 µM (active).

Consider `N#Cc1c(O)c2c(-c3ccc(-c4ccccc4O)cc3)csc2[nH]c1=O`, for which the activity change, negative = inhibition was 3.57%.

In the case of `CC(C)(C(=O)NCC(F)(F)C(F)(F)F)C(=O)N[C@@H]1C(=O)Nc2ccccc2-c2ccccc21`, the activity change, negative = inhibition was -16.5%.

Take `CC(C)(C)C(O)/C=C/c1ccc2c(c1)OCO2` (stereo not given): the activity change, negative = inhibition is -17.5%.

`CC1=C(C/C=C(\C)CCC[C@H](C)CCC[C@H](C)CCCC(C)C)C(=O)c2ccccc2C1=O`: the compound was called inactive.

For `CCCCCN(CCC12CC3CC(CC(C3)C1)C2)C(=O)NCCCc1ccncc1`, the activity change, negative = inhibition was -12.6%.

As for `N#C/C(=C1\SCC(c2ccccc2Cl)S1)n1ccnc1` (stereo not given), the outcome was inactive.

`COc1cc2c(cc1OC)CN(CCc1ccc(NC(=O)c3cccc4c(=O)c5cccc(OC)c5[nH]c34)cc1)CC2`: the activity change, negative = inhibition was -26.4%.
